Results on seven molecules are retold here after PubChem BioAssay (NCATS).

The structures appear in SMILES notation. Results filed as inconclusive are left out. The source made the active and inactive calls. Calls come from the whole dose curve; as a rule, active = well fitted curve in the direction sought with a large enough effect; inconclusive = small, poorly fitted or top-dose-only effect, or another doubt; inactive = no such curve, though single readings can be large; an effect the other way counts as inactive or inconclusive.
% is set by controls: 0 for no effect and ±100 for the full control effect; potency is the fitted concentration of half-maximal effect.

For one experiment, the system named is Hek293T. In words: Primary qHTS to identify gynecologic anti-cancer compounds using libraries of approved drugs and bioactive compounds (AID 1345084). Note: nearly all actives have a fitted effect of over 55% in size. The conditions noted are these: Gynecologic cancer cell panel viability, ATPlite luminescence, 48 h, control line for the selectivity index; series mostly up to 57.5 µM; activity change, negative = cytotoxicity: at the top concentration. The method, boiled down: (§1)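 Five-concentration response, 48 h; readout is ATP-driven luciferase luminescence.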
Background: Quantitative high-throughput screening tests each substance at several concentrations.
`c1cc(N[C@@H]2CCNC2)nc(-c2cnc3ccc(-c4cn[nH]c4)cn23)c1`: the “activity change, negative = cytotoxicity” value is -32.2% (inactive).

`COc1cc(CCc2cc(NC(=O)c3ccc(N4C[C@@H](C)N[C@@H](C)C4)cc3)n[nH]2)cc(OC)c1`: the “activity change, negative = cytotoxicity” value was -28.9% (inactive).

Regarding `CS(=O)(=O)N1CCc2c(-c3cnc(N)nc3)nc(N3CCOCC3)nc21`, the Potency was 3.55 µM (active).

The subject of a further experiment is JEG-3. Described as above. The conditions noted are these: Gynecologic cancer cell panel viability, ATPlite luminescence, 48 h; series mostly up to 57.5 µM; activity change, negative = cytotoxicity: at the top concentration. The method, boiled down: as §1
On the technique in general: ATP-based viability assays read luminescence as a measure of living cells.
On to `Cc1cnc(Nc2ccc(CN3CCOCC3)cc2)nc1Nc1cccc(S(=O)(=O)NC(C)(C)C)c1`, for which the Potency was 17.8 µM (active).

Turning to `c1cc(N[C@@H]2CCNC2)nc(-c2cnc3ccc(-c4cn[nH]c4)cn23)c1`, the “activity change, negative = cytotoxicity” value was -19.7% (inactive).

As to `COc1cc(CCc2cc(NC(=O)c3ccc(N4C[C@@H](C)N[C@@H](C)C4)cc3)n[nH]2)cc(OC)c1`, the “activity change, negative = cytotoxicity” value was -23.1% (inactive).

`C=CC(=O)Nc1ccc2ncnc(Nc3ccc(OCc4cccc(F)c4)c(Cl)c3)c2c1`: the “activity change, negative = cytotoxicity” value is -29.3% (inactive).

For the molecule `C[C@@H](Cc1cc2c(c(C(N)=O)c1)N(CCCO)CC2)NCCOc1ccccc1OCC(F)(F)F`, the “activity change, negative = cytotoxicity” value was -15.5% (inactive).

The next experiment relates to OV90. Described as above. The conditions noted are these: Gynecologic cancer cell panel viability, ATPlite luminescence, 48 h; series mostly up to 57.5 µM; activity change, negative = cytotoxicity: at the top concentration. Summed up:
as §1
For the molecule `Cc1cnc(Nc2ccc(CN3CCOCC3)cc2)nc1Nc1cccc(S(=O)(=O)NC(C)(C)C)c1`, the Potency was 22.4 µM (active).

Regarding `CS(=O)(=O)N1CCc2c(-c3cnc(N)nc3)nc(N3CCOCC3)nc21`, the Potency is 4.47 µM (active).

As to `C=CC(=O)Nc1ccc2ncnc(Nc3ccc(OCc4cccc(F)c4)c(Cl)c3)c2c1`, the “activity change, negative = cytotoxicity” value is -2.71% (inactive).

The next experiment has as its system PA-1. Described as above. The conditions noted are these: Gynecologic cancer cell panel viability, ATPlite luminescence, 48 h; series mostly up to 57.5 µM; activity change, negative = cytotoxicity: at the top concentration. Summed up: as §1
`Cc1cnc(Nc2ccc(CN3CCOCC3)cc2)nc1Nc1cccc(S(=O)(=O)NC(C)(C)C)c1`: the Potency is 1.58 µM (active).

Take `c1cc(N[C@@H]2CCNC2)nc(-c2cnc3ccc(-c4cn[nH]c4)cn23)c1`: the Potency is 10 µM (active).

In the case of `COc1cc(CCc2cc(NC(=O)c3ccc(N4C[C@@H](C)N[C@@H](C)C4)cc3)n[nH]2)cc(OC)c1`, the Potency was 20 µM (active).

For `CS(=O)(=O)N1CCc2c(-c3cnc(N)nc3)nc(N3CCOCC3)nc21`, the Potency was 1.78 µM (active).

Take `C=CC(=O)Nc1ccc2ncnc(Nc3ccc(OCc4cccc(F)c4)c(Cl)c3)c2c1`: the “activity change, negative = cytotoxicity” value was -23.6% (inactive).

With `C[C@@H](Cc1cc2c(c(C(N)=O)c1)N(CCCO)CC2)NCCOc1ccccc1OCC(F)(F)F`, the Potency was 31.6 µM (active).

The subject of another experiment is SKOV3. Described as above. The conditions noted are these: Gynecologic cancer cell panel viability, ATPlite luminescence, 48 h; series mostly up to 57.5 µM; activity change, negative = cytotoxicity: at the top concentration. Summed up:
as §1
Turning to `Cc1cnc(Nc2ccc(CN3CCOCC3)cc2)nc1Nc1cccc(S(=O)(=O)NC(C)(C)C)c1`, the Potency is 7.08 µM (active).

Consider `CS(=O)(=O)N1CCc2c(-c3cnc(N)nc3)nc(N3CCOCC3)nc21`, for which the Potency is 1.26 µM (active).

In the case of `C=CC(=O)Nc1ccc2ncnc(Nc3ccc(OCc4cccc(F)c4)c(Cl)c3)c2c1`, the “activity change, negative = cytotoxicity” value is -35.8% (inactive).

Test system in the next experiment: not listed separately
In words: qHTS assay to identify inhibitors of the type 1 interferon - major histocompatibility complex class I in skeletal muscle: Counter screen cell viability and HiBit confirmation (AID 1347412). Note: nearly all actives have a fitted effect of over 60% in size. The conditions noted are these: iHSKM muscle cells + IFN-b, HiBiT or CellTiter-Glo, 24 h; Potency: HiBiT; Viability, at 45.9 µM (top of the series); activity change, negative = inhibition: at the top concentration. Summed up:
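Myoblasts (C25cl48, HLA-B HiBiT) seeded in medium without dexamethasone, IFN-b 4 ng/ml added except unstimulated columns; 1 hr later compounds pinned (12-pt 1:3, top 46 uM final). Incubated 24 hrs, lysed 10 min, luminescence measured.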
With `Cc1cnc(Nc2ccc(CN3CCOCC3)cc2)nc1Nc1cccc(S(=O)(=O)NC(C)(C)C)c1`, the Potency is 8.83 µM (active).

For `COC[C@H](NC(=O)c1cnc(C)s1)C(=O)N[C@@H](COC)C(=O)N[C@@H](Cc1ccccc1)C(=O)[C@@]1(C)CO1`, the Potency was 0.198 µM (active).

For `c1cc(N[C@@H]2CCNC2)nc(-c2cnc3ccc(-c4cn[nH]c4)cn23)c1`, the Potency entry was “inactive”.

For `COc1cc(CCc2cc(NC(=O)c3ccc(N4C[C@@H](C)N[C@@H](C)C4)cc3)n[nH]2)cc(OC)c1`, the “activity change, negative = inhibition” value is -16% [HiBiT, at 45.9 µM] (inactive).
